Compound activity (PubChem BioAssay)
aSyn 5UTR act – Activators via SNCA 5'UTR binding, MLPCN; actives 7.1% (n = 300,000); AID 1814; alpha-synuclein 5'UTR reporter, activators screen; activity score, % (tested at 7.5 µM), hits read low; in the data active means activity score below about -60%
An asterisk follows results filed as active. These entries were drawn from the full list.

SMILES | aSyn 5UTR act
CCc1ccc(NC(=O)COc2ccc3c(c2)OCO3)cc1 | -74*
Cc1ccc(-n2nc(C)c(NC(=O)CCl)c2C)cc1C | -220*
COc1ccc(C(=O)/C=C2\NCCc3cc(OC)c(OC)cc32)cc1OC | 64
CN(C)c1ccc(CCc2ccc(N)cc2)cc1 | 84
CCCC(=O)Nc1nnc(/C=C/c2ccccc2)s1 | -99*
COc1ccc(-c2nnc(NC(=O)c3cccs3)s2)c(OC)c1 | -76*
CC1CC(c2ccccc2)=Nc2ccccc2N1 (centres undefined) | -100*
CCOC(=O)/C=C(\C)N1N=C(c2ccccc2)CC1c1ccccc1 (centres undefined) | -187*
O=C(NNC(=O)C(c1ccccc1)c1ccccc1)c1ccccn1 | 72
COc1ccc(/C=N/Nc2nncc3ccccc23)c(OC)c1 | -159*
CCC(=O)Nc1cccc(NC(=O)c2ccc3c(c2)OCCO3)c1 | -105*
COc1ccc(/C=C/c2cc(=O)c3cc(Cl)ccc3o2)cc1 | -253*
COc1ccc(/C(C#N)=C/c2ccccn2)cc1 | -172*
CN(C)/C=C1\SC(=S)N(c2ccc(Br)cc2)C1=O | -100*
NC(=O)C1CCN(c2ncnc3c(-c4ccccc4)nsc23)CC1 | -112*
Cc1ccc(N2C(=O)c3n[nH]c(C)c3C2c2ccco2)cc1 (centres undefined) | -65*
COc1ccc(/C(N)=N/OC(=O)c2ccc(Br)o2)cc1 | -155*
C/C(=C\C(=O)c1ccc(C)cc1)Nc1cccc(O)c1 | -284*
CCc1ccc2c(c1)C(c1ccc([N+](=O)[O-])cc1)=NNC(c1ccc(F)cc1)=N2 | -79*
O=C(Nc1ccc(NC(=O)c2cc3ccccc3o2)cc1)c1ccc2c(c1)OCCO2 | 71
CN(C)/C=C/C(=O)c1ccc(-c2ccc(Cl)cc2Cl)o1 | -106*
CC(=O)c1ccc(NC(=O)CCc2c(C)nc3ncnn3c2C)cc1 | -69*
Cc1ccc2c(Cl)c(C(=O)NCC3CCCO3)sc2c1 (centres undefined) | -137*
Cc1cccc(NC(=O)c2ccc(NCCO)c([N+](=O)[O-])c2)n1 | -95*
Cc1[nH]n(-c2nc(-c3ccc(Cl)cc3)cs2)c(=O)c1N=Nc1ccc(O)cc1 | -118*
SMILES | aSyn 5UTR act
CC1CC1C(=O)OCc1cc(=O)n2cc(Br)ccc2n1 (centres undefined) | -148*
COc1ccc2cc(/C=C/C(=O)c3ccco3)c(Cl)nc2c1 | -78*
Cc1oc2cc(O)ccc2c(=O)c1-c1cnn(-c2ccccc2)c1 | -77*
COc1cccc(OCCNc2cc(N3CCOCC3)ccc2[N+](=O)[O-])c1 | -78*
C=CCNc1sc(C(=O)c2ccccc2)c(N)c1C#N | 58
Brc1ccc(Nc2nc(-c3cccnc3)cs2)cc1 | -161*
c1ccc(SCc2nc(-c3ccccn3)no2)cc1 | -146*
c1ccc(-c2csc(N3CCSCC3)n2)cc1 | -90*
Cc1ccc(C2=NN=C(NC(=O)CSc3nnc4c5ccccc5n(C)c4n3)SC2)cc1 | -99*
O=C(N/N=C/C=C/c1ccccc1)c1cccs1 | -156*
Cc1ccnc(NC(=O)c2ccc([N+](=O)[O-])s2)c1 | -238*
CC(C)=C1C2C=CC1C1C(=O)N(c3ccc4c(c3)OCO4)C(=O)C21 (centres undefined) | -86*
COc1ccc(/C(N)=N/OC(=O)c2cccc([N+](=O)[O-])c2)cc1 | -129*
CC(C)(C)C(=O)/C(=C\c1ccc([N+](=O)[O-])cc1)n1cncn1 | -277*
CNc1ccc(/C=C(\C#N)c2ccccn2)cc1[N+](=O)[O-] | -157*
CCc1ccc(-c2nc(CCl)cs2)cc1 | -123*
O=C(NC(=S)Nc1ccc(Br)cc1)C1CCCCC1 | -68*
c1ccc(OCCOc2cccc3cccnc23)cc1 | -94*
Cc1occc1C(=O)OCC(=O)Nc1ccc(F)cc1 | -62*
COc1ccccc1-c1nnc(NC(=O)C2=COCCO2)o1 | -75*
O=C(Cc1cccs1)N/N=C/C=C/c1ccccc1 | -70*
Cc1nc(/N=C(\N)NC(=O)c2ccccc2)nc2ccccc12 | -292*
CCC(=O)Nc1cccc(-n2nnnc2SCC(=O)c2ccc(C)c(C)c2)c1 | -84*
O=c1sc(N2CCN(c3ccc(F)cc3)CC2)nc2ccsc12 | -179*
O=C(CSc1ncnc2c1oc1ccccc12)c1cccs1 | -125*
SMILES | aSyn 5UTR act
CCOC(=O)CSc1nc2cc(OCC)ccc2cc1C#N | -209*
Cc1csc(NC(=O)c2sc3nc(-c4cccs4)ccc3c2N)n1 | -228*
O=C(/C=C/Nc1ccc(F)c(Cl)c1)c1ccccc1 | -211*
CSc1ccccc1C(=O)Nc1nc2ccccc2c(=O)[nH]1 | -122*
COc1ccc(C(=O)NCC2OCCc3ccccc32)c(O)c1 (centres undefined) | -88*
Cc1ccc(NC(=O)C2CCCN(c3ncccn3)C2)cc1C (centres undefined) | -125*
COc1cccc(C2C(C#N)=C(N)OC(C(C)(C)C)=C2C#N)c1 (centres undefined) | -115*
Cc1ccnc(NC(=O)c2ccc(Cl)s2)c1 | -104*
OCc1cn(-c2ccccc2)nc1-c1ccc(Br)cc1 | -117*
CCCNC(=O)Nc1nc2ccccc2s1 | -118*
COc1ccccc1-c1nc(-c2ccc(C)nc2OC)no1 | -114*
Cc1ccc(OCc2ccc([N+](=O)[O-])cc2)c([N+](=O)[O-])n1 | -115*
